# Compound activity deposited in PubChem by several laboratories.
# This is a sample that favours compounds with a hit; in the whole collection about 2.1% have one here.
# Myeloid diff 2: compounds promoting myeloid differentiation | ER-HoxA9 myeloid progenitors, lysozyme-GFP differentiation, flow cytometry | calls only at 10 µM | 360,000 tested, 1% active | AID 624256;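 active means normalized GFP-positive differentiation at or above the plate's own cutoff, the solvent-only control mean plus 3 SD; inconclusive means no clear call, values can overlap the other calls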;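 further: cells exposed to compound for four days before flow analysis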
# Rpn11 inh: blocks the human proteasome subunit Rpn11 | O00487 | human 26S proteasome, Ub4-pepOG fluorescence polarization; 20S core pre-blocked with epoxomicin | inhibition, % at 20 µM | 360,000 tested, 0.59% active;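 active means inhibition at 20 µM, scaled to each plate's controls, above about 33%, limit read from the data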
# Target sequence (O00487 whole entry, looked up): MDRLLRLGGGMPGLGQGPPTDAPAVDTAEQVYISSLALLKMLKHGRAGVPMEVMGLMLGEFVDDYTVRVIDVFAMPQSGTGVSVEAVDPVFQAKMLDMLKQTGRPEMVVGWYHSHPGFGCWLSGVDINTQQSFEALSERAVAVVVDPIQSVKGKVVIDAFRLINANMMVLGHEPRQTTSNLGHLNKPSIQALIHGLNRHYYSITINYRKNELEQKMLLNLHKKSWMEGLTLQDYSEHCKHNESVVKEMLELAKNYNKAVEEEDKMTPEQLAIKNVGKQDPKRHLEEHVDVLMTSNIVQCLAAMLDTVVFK
# TPT1 inh: inhibitors of Candida albicans tRNA 2'-phosphotransferase TPT1 | recombinant caTPT1, FP RNA substrate dephosphorylation | inhibition, % at 5 µM | 300,000 tested, 0.81% active | AID 1962;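 active means inhibition above the mean of all tested compounds plus 3 SD, set per screening campaign, cut at about 24% in these data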;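 further: plate controls were DMSO alone for no effect and ferristatin control at 100 nM for full effect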
# HNF4A DNA FP: change in binding of human HNF4 alpha to DNA | AID 1224865 | P41235 | HNF4a-FITC DNA binding, fluorescence polarization, 1 h | activity change, % at 10 µM | 360,000 tested, 0.3% active; in the data active means activity change above about 30%, passing the limit was not always enough
# * = called active by the depositor; i = inactive; ? = inconclusive; . = no result shown; + = active, no number.
SMILES,Myeloid diff 2,Rpn11 inh,TPT1 inh,HNF4A DNA FP
CC(=O)N1CCc2[nH]c3ccc(C)cc3c2C1,i,-11.8,-3.9,-2.8
Cc1ccc(S(=O)(=O)c2c(N)n(CCCN(C)C)c3nc4ccccc4nc23)cc1,i,8.5,-3.1,1.4
NC(c1csc(NC(=O)c2cccc(OC(F)(F)F)c2)n1)c1ccccc1Cl (configuration not stated),+,.,.,0.0
COc1ccc(/C=C2\N=C(C)OC2=O)cc1OC,+,-2.0,3.8,2.3
O=C(N/N=C/c1ccc2c(c1)OCO2)c1ccc(COCC(F)(F)C(F)F)cc1,i,41.8*,-0.1,-0.5
COc1ccc2cc(C#N)c(N3CCOCC3)nc2c1,+,3.1,1.5,5.8
CCCn1c(SCC(=O)c2c[nH]c3ccccc23)nnc1-c1ccncc1,+,16.7,2.5,3.3
COc1ccc2c(c1)c(C)cc[n+]2Cc1ccccc1,+,-5.4,.,-1.5
CC(C)(C)c1ccc(OCCCC(=O)Nc2ccc(S(N)(=O)=O)cc2)cc1,+,-0.9,2.3,2.0
CCc1ccccc1NC(=O)CN1CCN(C(=O)CNC(=O)Cc2cccc3ccccc23)CC1,i,-5.0,.,34.0*
CCn1c(SCC(=O)Nc2ccc3c(c2)OCO3)nc2c(c1=O)SC(C)C2 (configuration not stated),+,-12.6,2.0,-5.4
COc1ccc(NC(=O)Nc2ccon2)cc1OC,i,-3.2,1.8,-3.5
Cc1cc[n+](CC(=O)c2cccs2)cc1,i,-3.9,1.0,2.5
CCOC(=O)C1=C(C)N=c2sc(=Cc3ccc(OCC(=O)O)cc3)c(=O)n2C1c1ccc(SC)cc1 (configuration not stated),i,45.3*,.,6.2
CCN(CC)CCCNCC(=O)Nc1ccc2c(c1)CCC2,i,-0.4,-1.9,3.5
COc1ccc(-c2cc(-c3ccccc3O)[nH]n2)cc1,i,0.9,1.6,-0.6
COc1ccc(C2=NS(=O)(=O)N(C)C(C(=O)N3CCc4ccccc4C3)=C2)cc1OC,+,6.3,-3.5,1.7
O=[N+]([O-])c1cccc(Cn2cnc3c(=S)nc[nH]c32)c1,i,3.9,.,7.0
CC(Cc1ccccc1)C(=O)N[C@@H](CO)Cc1ccccc1 (some centres not stated),+,-5.2,-1.0,-2.0
N#C/C(=C(/O)COC(=O)c1ccc(C#N)cc1)c1nc2ccccc2s1,+,28.3,18.9,13.8
N#CC1=C(N)NC(SCC(=O)O)=C(C#N)C12CCCC2,i,1.9,4.6,1.0
CC(=O)Nc1ccc2cc3ccc(NC(C)=O)cc3nc2c1,+,-88.6,-18.2,-36.0
CCCCN(C)CCNC(=O)c1cc2c(-c3ccccc3F)nn(C)c2s1,+,-4.8,-1.4,-0.1
S=C(NCc1ccccc1)Nc1ccncc1,+,-1.1,-1.7,-2.4
O=C(NCc1ccc(Cl)cc1)N1CCN(S(=O)(=O)c2ccccc2)CC1,i,1.7,-8.7,-5.6
SMILES,Myeloid diff 2,Rpn11 inh,TPT1 inh,HNF4A DNA FP
CCCNC(=O)CCn1cc(-c2ccc(OC)cc2)nc1-c1ccncc1,i,-6.8,-2.2,-3.2
CC(=O)N1CCc2cc(S(=O)(=O)CCC(=O)Nc3ccccc3F)ccc21,+,6.9,0.9,-2.6
CC(=O)Nc1cccc(C(=O)/C=C/c2ccc(/C=C/C(=O)c3cccc(NC(C)=O)c3)cc2)c1,.,.,-5.0,.
Nc1nc(C(c2ccccc2)c2ccccc2)cs1,+,-4.2,0.3,-4.8
CCOC(=O)C1=C(C)OC(=Cc2ccccc2)C1=O,i,25.6,.,11.6
COc1ccccc1OCC(=O)Nc1sc2c(c1C(=O)NCC1CCCO1)CCC2 (configuration not stated),+,1.6,2.5,5.2
O=C(O)c1cc(-c2ccc(/C=c3\sc4nc5ccc(Br)cc5n4c3=O)o2)ccc1Cl,.,.,71.2*,.
Cc1cc(NC(=O)c2ccccc2C)n(-c2cccc(F)c2)n1,i,-5.0,-1.4,3.6
Cc1ccc2ccc[n+](Cc3ccccc3)c2c1,i,19.4,-1.1,9.5
S=C(Nc1ccccc1)N1CCN(C2CCCCC2)CC1,+,0.1,3.8,-1.9
N#Cc1sc2nc(-c3cccs3)cc(-c3ccc(F)cc3)c2c1N,+,9.6,4.4,4.4
O=C(COc1ccc(Cl)cc1)NCCNC(=O)c1ccccn1,i,6.1,-2.8,55.5*
Cn1c(CNc2ccccc2O)nc2ccccc21,+,8.9,-4.3,4.1
O=C(NN1C(=O)/C(=C/c2cccc(O)c2)SC1=S)c1ccccc1O,i,-3.1,1.4,2.7
CC(C)OCCCN(C)C1CCN(S(=O)(=O)c2ccc(-c3cc(C(F)(F)F)no3)s2)CC1,+,6.9,-4.6,-1.5
COc1ccc(S(=O)(=O)c2c(N)n(Cc3ccco3)c3nc4ccccc4nc23)cc1,+,-6.9,8.3,-7.8
CCOc1ccc(S(=O)(=O)Nc2ccccc2C(=O)NCC2CCCO2)cc1 (configuration not stated),i,-2.8,1.0,1.0
CN(C)c1ccc(C(C(=O)NCc2ccccc2)N(Cc2cccnc2)C(=O)c2snc(C(N)=O)c2N)cc1 (configuration not stated),i,-2.4,.,-1.8
Cc1cccc(NC(=S)N/N=C2\CC(C)(C)Oc3ccc(O)cc32)c1,i,2.9,-0.3,35.7*
CCC(=O)OCc1c(C(F)(F)F)nn(C)c1Sc1ccc(F)cc1,+,-2.3,1.0,2.2
CC(C)CC(c1nnnn1C(C)C)N1CCN(c2ccccc2)CC1 (configuration not stated),i,3.4,1.2,-1.7
O=C(O)CCNc1cc(N2CCN(C(=O)c3ccco3)CC2)c2noc3c2c1C(=O)c1ccccc1-3,i,.,-17.5,-10.8
COC(=O)/C=C/c1c(C)nc(NCc2ccccc2)nc1Cl,+,3.6,4.1,8.4
CC(C)COC(=O)N1CCCCC1c1cc(C(=O)Nc2ccccc2)no1 (configuration not stated),i,7.3,.,-4.3
COc1ccc(/C=C2/C(=O)N=C(N)N2C)cc1OC,+,12.0,5.0,2.8
Cc1ccc(S(=O)(=O)CCC(=O)Nc2ccc3c(c2)OCO3)cc1,i,-4.1,0.3,0.1
CN1CCN(CCCNC(=O)c2ccc(/C=C3\Sc4ccccc4N(Cc4ccc(F)cc4)C3=O)cc2)CC1,i,-2.1,.,-0.4
COC(=O)[C@]12CCCCC=C1N(Cc1ccc3c(c1)OCO3)C(=O)[C@H](CC(=O)NCC1CCCCC1)C2,i,.,.,-2.1
